Measured values: article PMC5540273 (PLoS ONE, 2017)
Several values for one entry are separate records, joined by “and”; a condition that tells them apart may be missing. Equal values may be shown once. Read-outs that look alike come from different tables or passages of the source.

Legend:
PRKCI = settings: concentration: 1 μM, replicates: in singlicate, n = 1
PRKCQ = settings: concentration: 1 μM, replicates: in singlicate, n = 1
PRKD1 = settings: concentration: 1 μM, replicates: in singlicate, n = 1
PRKD2 = settings: concentration: 1 μM, replicates: in singlicate, n = 1
PRKD3 = settings: concentration: 1 μM, replicates: in singlicate, n = 1
PRKG1 = settings: concentration: 1 μM, replicates: in singlicate, n = 1
PRKG2 = settings: concentration: 1 μM, replicates: in singlicate, n = 1
PRKR = test system: T1, PRKR; settings: concentration: 1 μM, replicates: in singlicate, n = 1
T1 construct: gene EIF2AK2

PRKX = settings: concentration: 1 μM, replicates: in singlicate, n = 1
PRP4 = settings: concentration: 1 μM, replicates: in singlicate, n = 1
PYK2 = test system: T2, PYK2; settings: concentration: 1 μM, replicates: in singlicate, n = 1
T2 construct: gene PTK2B

QSK = settings: concentration: 1 μM, replicates: in singlicate, n = 1
RAF1 = settings: concentration: 1 μM, replicates: in singlicate, n = 1
RET = settings: concentration: 1 μM, replicates: in singlicate, n = 1
RIOK1 = settings: concentration: 1 μM, replicates: in singlicate, n = 1
RIOK2 = settings: concentration: 1 μM, replicates: in singlicate, n = 1
RIOK3 = settings: concentration: 1 μM, replicates: in singlicate, n = 1
RIPK1 = settings: concentration: 1 μM, replicates: in singlicate, n = 1
RIPK2 = settings: concentration: 1 μM, replicates: in singlicate; n = 1
RIPK4 = settings: concentration: 1 μM, replicates: in singlicate, n = 1
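Note: KINOMEscan kinase panel screen.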

Question: For `Cl.Oc1cccc(Nc2ccnc3cc(-c4ccncc4)ccc23)c1` [GW494601], which “%Inh” value (PRKCI) is on record?
Answer: 22%

Question: What about the “%Inh” value (PRKCQ) of the same molecule?
Answer: 0%

Question: What about the “%Inh” value (PRKD1) of the same molecule?
Answer: 25%

Question: And the “%Inh” value (PRKD2)?
Answer: 29%

Question: And the “%Inh” value (PRKD3)?
Answer: 17%

Question: What about the “%Inh” value (PRKG1) of the same molecule?
Answer: 0%

Question: And the “%Inh” value (PRKG2)?
Answer: 1%

Question: And the “%Inh” value (PRKR)?
Answer: 21%

Question: What about the “%Inh” value (PRKX) of the same molecule?
Answer: 0%

Question: What about the “%Inh” value (PRP4) of the same molecule?
Answer: 34%

Question: What about the “%Inh” value (PYK2) of the same molecule?
Answer: 0%

Question: What about the “%Inh” value (QSK) of the same molecule?
Answer: 63%

Question: And the “%Inh” value (RAF1)?
Answer: 22%

Question: And the “%Inh” value (RET)?
Answer: 99.9%

Question: What about the “%Inh” value (RIOK1) of the same molecule?
Answer: 0%

Question: What about the “%Inh” value (RIOK2) of the same molecule?
Answer: 0%

Question: And the “%Inh” value (RIOK3)?
Answer: 0%

Question: What about the “%Inh” value (RIPK1) of the same molecule?
Answer: 15%

Question: And the “%Inh” value (RIPK2)?
Answer: 83%

Question: And the “%Inh” value (RIPK4)?
Answer: 47%

Question: With `COc1ccc(CNC(=O)NC2CCN(c3ccnc(Nc4ccc(OC)cc4)n3)C2)cc1` (centres unmarked) [GSK1379727] as the molecule, how does the “%Inh” value (PRKCI) read?
Answer: 12%

Question: What about the “%Inh” value (PRKCQ) of the same molecule?
Answer: 0%

Question: What about the “%Inh” value (PRKD1) of the same molecule?
Answer: 0%

Question: And the “%Inh” value (PRKD2)?
Answer: 8%

Question: And the “%Inh” value (PRKD3)?
Answer: 0%

Question: What about the “%Inh” value (PRKG1) of the same molecule?
Answer: 0%

Question: What about the “%Inh” value (PRKG2) of the same molecule?
Answer: 0%

Question: What about the “%Inh” value (PRKR) of the same molecule?
Answer: 0%

Question: What about the “%Inh” value (PRKX) of the same molecule?
Answer: 11%

Question: And the “%Inh” value (PRP4)?
Answer: 23%

Question: What about the “%Inh” value (PYK2) of the same molecule?
Answer: 1%

Question: And the “%Inh” value (QSK)?
Answer: 0%

Question: And the “%Inh” value (RAF1)?
Answer: 12%

Question: And the “%Inh” value (RET)?
Answer: 15%

Question: And the “%Inh” value (RIOK1)?
Answer: 8%

Question: And the “%Inh” value (RIOK2)?
Answer: 0%

Question: What about the “%Inh” value (RIOK3) of the same molecule?
Answer: 18%

Question: What about the “%Inh” value (RIPK1) of the same molecule?
Answer: 50%

Question: And the “%Inh” value (RIPK2)?
Answer: 0%

Question: What about the “%Inh” value (RIPK4) of the same molecule?
Answer: 0%

Question: Which results are given for `CNc1ncnc2[nH]ncc12` [SKF-18355]?
Answer: %Inh (PRKCI): 0%; %Inh (PRKCQ): 0%; %Inh (PRKD1): 0%; %Inh (PRKD2): 0%; %Inh (PRKD3): 0%; %Inh (PRKG1): 0%; %Inh (PRKG2): 0%; %Inh (PRKR): 0%; %Inh (PRKX): 0%; %Inh (PRP4): 0%; %Inh (PYK2): 0%; %Inh (QSK): 5%; %Inh (RAF1): 23%; %Inh (RET): 0%; %Inh (RIOK1): 0%; %Inh (RIOK2): 0%; %Inh (RIOK3): 0%; %Inh (RIPK1): 0%; %Inh (RIPK2): 0%; %Inh (RIPK4): 22%

Question: `NCCNS(=O)(=O)c1ccc(-c2ccnc3[nH]ccc23)cc1` [GSK977617] was tested. Which “%Inh” value (PRKCI; 1 µM) did it give?
Answer: 56% and 47%

Question: What about the “%Inh” value (PRKCQ; 1 µM) of the same molecule?
Answer: 86% and 70%

Question: What about the “%Inh” value (PRKD1; 1 µM) of the same molecule?
Answer: 49% and 33%

Question: What about the “%Inh” value (PRKD2; 1 µM) of the same molecule?
Answer: 51% and 23%

Question: And the “%Inh” value (PRKD3; 1 µM)?
Answer: 45% and 33%

Question: And the “%Inh” value (PRKG1; 1 µM)?
Answer: 97.6% and 96.7%

Question: And the “%Inh” value (PRKG2; 1 µM)?
Answer: 98.6% and 98%

Question: What about the “%Inh” value (PRKR; 1 µM) of the same molecule?
Answer: 52% and 42%

Question: And the “%Inh” value (PRKX; 1 µM)?
Answer: 94.7% and 92.2%

Question: What about the “%Inh” value (PRP4; 1 µM) of the same molecule?
Answer: 28% and 20%

Question: What about the “%Inh” value (PYK2; 1 µM) of the same molecule?
Answer: 31% and 21%

Question: And the “%Inh” value (QSK; 1 µM)?
Answer: 6% and 15%

Question: What about the “%Inh” value (RAF1; 1 µM) of the same molecule?
Answer: 2% and 0%

Question: And the “%Inh” value (RET; 1 µM)?
Answer: 28% and 19%

Question: What about the “%Inh” value (RIOK1; 1 µM) of the same molecule?
Answer: 91.4%

Question: What about the “%Inh” value (RIOK2; 1 µM) of the same molecule?
Answer: 93.8% and 88%

Question: What about the “%Inh” value (RIOK3; 1 µM) of the same molecule?
Answer: 78% and 84%

Question: And the “%Inh” value (RIPK1; 1 µM)?
Answer: 9% and 8%

Question: And the “%Inh” value (RIPK2)?
Answer: 0%

Question: And the “%Inh” value (RIPK4; 1 µM)?
Answer: 50% and 29%
